Results filed as inconclusive are left out. A call without a number means that no potency is given here. Activity calls are given as the source filed them. Calls follow the shape of the dose curve; as a rule, active = well fitted activation curve with a large enough effect; inconclusive = small, poorly fitted or top-dose-only effect; inactive = flat fitted curve, though single readings scatter. Positions of bridges follow the written chain, without caps; N, C: chain ends. Non-standard residues stand in square brackets, D forms with d. Residues, ends and D or L forms follow the SMILES beside them. *: point of attachment. X1 = CC[C@@H](C)[C@@H](N)C1=N[C@H](C(=O)*)CS1; d(aIle) = CC[C@H](C)[C@@H](N)C(=O)O; dOrn = NCCC[C@@H](N)C(=O)O; Orn = NCCC[C@H](N)C(=O)O
experiment: qHTS assay to identify small molecule phospholipidosis (PLD) inducers (AID 1259344); details: HepG2 phospholipidosis, LipidTOX Red imaging, 24 h; series mostly up to 38.3 µM
Summary of the method: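 HepG2 cells, 900/well, treated with compound plus LipidTOX Red for 24 h at 37 C; amiodarone positive and DMSO negative controls. Fixed with paraformaldehyde/Hoechst, then high-content imaging scored LipidTOX pit count and integrated intensity per well and per cell.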

| SMILES | Potency | PLD induction |
| --- | --- | --- |
| CCCCCCCCCC(=O)NO | inactive | – |
| CC(=O)OCC(=O)[C@@]1(O)CC[C@H]2[C@@H]3CCC4=CC(=O)CC[C@]4(C)C3=CC[C@@]21C | inactive | – |
| CCC(O)c1ccccc1 (stereo not given) | inactive | – |
| Nc1nc(NC2CC2)c2ncn([C@@H]3C=C[C@@H](CO)C3)c2n1 | inactive | – |
| CC[C@@H](C)[C@@H](N)C1=N[C@H](C(=O)N[C@@H](CC(C)C)C(=O)N[C@@H](CCC(=O)O)C(=O)N[C@@H](C(=O)N[C@@H]2CCCCNC(=O)[C@@H](CC(N)=O)NC(=O)[C@@H](CC(=O)O)NC(=O)[C@@H](Cc3cnc[nH]3)NC(=O)[C@@H](Cc3ccccc3)NC(=O)[C@@H]([C@H](C)CC)NC(=O)[C@@H](CCCN)NC2=O)[C@@H](C)CC)CS1 (X1-LE[d(aIle)][dK][dOrn][dI][dF][dH][dD][dN]; lactam 4-C) | inactive | – |
| CCOC(=O)[C@H](CCc1ccccc1)N[C@@H](C)C(=O)N1[C@H](C(=O)O)C[C@H]2CCCC[C@@H]21 | inactive | – |
| OCC1(CO)COC(C(Cl)(Cl)Cl)OC1 | inactive | – |
| CCCCCCCC[N+](C)(C)CCCCCCCC | inactive | – |
| COC(=O)C(CN)c1c[nH]c2ccc(OC)cc12 (stereo not given) | inactive | – |
| NC(=S)NS(=O)(=O)c1ccc(N)cc1 | inactive | – |
| Cc1cn([C@H]2C[C@H](O)[C@@H](CO)O2)c(=O)[nH]c1=O | inactive | – |
| NC(N)=NCCCCN=C(N)N | inactive | – |
| O=C(O)CCCC/C=C(\c1ccccc1)c1cccnc1 | inactive | – |
| Cc1onc(-c2c(F)cccc2Cl)c1C(=O)N[C@@H]1C(=O)N2[C@@H]1SC(C)(C)[C@@H]2C(=O)O | inactive | – |
| CC(C)c1ncc([N+](=O)[O-])n1C | inactive | – |
| CN1[C@@H](CC(=O)c2ccccc2)CCC[C@H]1C[C@H](O)c1ccccc1 | inactive | – |
| Nc1cc(Cl)c(NC2=NCCN2)c(Cl)c1 | inactive | – |
| CC(=O)O[C@H]1C[C@@H]2CC[C@@H]3[C@H](CC[C@@]4(C)[C@H]3C[C@H]([N+]3(C)CCCCC3)[C@@H]4OC(C)=O)[C@@]2(C)C[C@@H]1[N+]1(C)CCCCC1 | inactive | – |
| OCl | inactive | – |
| CCN(CC)CCn1c(=O)c(Cc2ccc(OC)cc2)nc2ccccc21 | – | 1.39% [at 7.66 µM] (inactive) |

| SMILES | Potency | PLD induction |
| --- | --- | --- |
| O=C(O)c1ccc(NC2OC[C@@H](O)[C@H](O)[C@H]2O)cc1 (stereo not given in full) | inactive | – |
| C[C@H](O)CN(C)C | inactive | – |
| O=C(O)COc1ccc(C(=O)c2cccs2)c(Cl)c1Cl | inactive | – |
| O=C(O)[C@@H]1C[C@H](CP(=O)(O)O)CCN1 | inactive | – |
| CNC(=O)C[C@@H](N)C(=O)N[C@@H](C(=O)N[C@@H]1C(=O)N2[C@@H]1SC(C)(C)[C@@H]2C(=O)O)c1ccc(O)cc1 | inactive | – |
| NCCO/C=C/[C@H](N)C(=O)O | inactive | – |
| CC(C)[N+]1(C)[C@@H]2CC[C@H]1CC(OC(=O)C(CO)c1ccccc1)C2 (stereo not given in full) | inactive | – |
| CC(C)C[C@@H]1NC(=O)[C@H](CCCN)NC(=O)[C@H](C(C)C)NC(=O)[C@@H]2CCCN2C(=O)[C@@H](Cc2ccccc2)NC(=O)[C@H](CC(C)C)NC(=O)[C@H](CCCN)NC(=O)[C@H](C(C)C)NC(=O)[C@@H]2CCCN2C(=O)[C@@H](Cc2ccccc2)NC1=O (cyclo(V[Orn]L[dF]PV[Orn]L[dF]P)) | inactive | – |
| c1ccc2c(c1)OCC(CN1CCCCC1)O2 (stereo not given) | inactive | – |
| C1CCc2nnnn2CC1 | inactive | – |
| CN[C@@H]1[C@@H](O[C@H]2O[C@H](CO)[C@@H](N)[C@H](O)[C@H]2O)O[C@H]2C[C@@H](N)[C@@H](O[C@H]3[C@H](O)[C@@H](O)[C@H](N)C[C@@H]3N)O[C@@H]2[C@@H]1O | inactive | – |
| CC[C@@H](C)[C@H](N)C(=O)O | inactive | – |
| CC12CCC(C[N+](C)(CCC[N+](C)(C)C)C1)C2(C)C (stereo not given) | inactive | – |
| C/C(=C\C(=O)OCCCCCCCCC(=O)O)C[C@@H]1OC[C@H](C[C@@H]2O[C@H]2[C@@H](C)[C@H](C)O)[C@@H](O)[C@H]1O | inactive | – |
| CC[C@@H](C(=O)[C@@H](C)[C@@H](O)[C@H](C)CCc1ccc(C)c(O)c1C(=O)O)[C@H]1O[C@](CC)([C@H]2CC[C@](O)(CC)[C@H](C)O2)C[C@@H]1C | inactive | – |
| CN(C)CCC(O)(c1ccccc1)c1ccccc1Cl (stereo not given) | inactive | – |
| N[C@H](C(=O)O)[C@@H]1CC(Cl)=NO1 | inactive | – |
| CC(C)=CCC/C(C)=C/CC/C(C)=C/CC/C=C(\C)CC/C=C(\C)CCC=C(C)C | inactive | – |
| O=C(O)c1ccccn1 | inactive | – |
| CC1(C)S[C@@H]2[C@H](N3C(=O)C(c4ccccc4)NC3(C)C)C(=O)N2[C@H]1C(=O)O (stereo not given in full) | inactive | – |
